# Key:
# Assay in all cases: DAPPL (digital affinity profiling via proximity ligation, sequencing); 10 mM Tris-HCl pH 7.5, 50 mM NaCl, 1 mM DTT, 4% glycerol, room temperature, 30 min; GST-TFs on glutathione beads, 16-mer random dsDNA library, 0.1% formaldehyde crosslink after washing; high values mean tight binding
# Details in all cases: protein: recombinant; tags: N-terminal GST; dsDNA, one strand shown
# [1] = target: T1, FLI1 (Homo sapiens, UniProt Q01543 1-452)
# T1 sequence: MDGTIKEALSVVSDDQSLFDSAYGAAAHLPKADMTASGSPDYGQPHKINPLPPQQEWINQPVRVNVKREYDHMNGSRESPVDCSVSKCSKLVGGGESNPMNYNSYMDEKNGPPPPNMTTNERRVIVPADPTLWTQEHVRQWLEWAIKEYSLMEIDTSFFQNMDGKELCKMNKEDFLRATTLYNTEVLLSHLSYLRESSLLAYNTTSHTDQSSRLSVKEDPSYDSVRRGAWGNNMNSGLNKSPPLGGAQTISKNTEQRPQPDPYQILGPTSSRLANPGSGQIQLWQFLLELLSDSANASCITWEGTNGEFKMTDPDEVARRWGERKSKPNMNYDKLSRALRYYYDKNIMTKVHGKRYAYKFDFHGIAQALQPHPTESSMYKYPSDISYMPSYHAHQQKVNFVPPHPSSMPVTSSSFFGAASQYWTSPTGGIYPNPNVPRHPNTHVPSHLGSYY
# Procedure, shortened: (§1)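 Pools were built from human transcription factors expressed in yeast as GST fusions, captured on glutathione beads and DNA-barcoded, along with a tag-only sample. Incubation with 200 nmole of a 16-mer random double-stranded DNA library lasted 30 min at room temperature in Tris/NaCl/DTT/glycerol buffer, and was followed by washing, 0.1% formaldehyde crosslinking, proximity ligation, PCR amplification and Illumina NextSeq500 sequencing. Binding signal is the quotient of each hexamer's read frequency for a factor and its frequency for the tag-only sample.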
# [2] = target: T2, ELK1 (Homo sapiens, UniProt P19419 1-428)
# T2 sequence: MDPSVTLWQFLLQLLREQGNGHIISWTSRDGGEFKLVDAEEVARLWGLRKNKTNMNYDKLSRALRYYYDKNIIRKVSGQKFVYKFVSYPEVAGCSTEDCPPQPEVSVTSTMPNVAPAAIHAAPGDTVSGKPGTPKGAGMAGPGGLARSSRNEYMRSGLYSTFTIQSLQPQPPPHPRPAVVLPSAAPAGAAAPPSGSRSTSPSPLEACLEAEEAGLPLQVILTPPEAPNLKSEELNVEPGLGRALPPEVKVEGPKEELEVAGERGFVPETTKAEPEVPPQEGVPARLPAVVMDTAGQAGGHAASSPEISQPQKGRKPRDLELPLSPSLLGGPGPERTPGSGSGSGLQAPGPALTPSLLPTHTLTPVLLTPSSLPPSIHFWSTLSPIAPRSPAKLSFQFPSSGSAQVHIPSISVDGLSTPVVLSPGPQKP
# Procedure, shortened: as §1
# [3] = target: T3, GABPA (Homo sapiens, UniProt Q06546 1-454)
# T3 sequence: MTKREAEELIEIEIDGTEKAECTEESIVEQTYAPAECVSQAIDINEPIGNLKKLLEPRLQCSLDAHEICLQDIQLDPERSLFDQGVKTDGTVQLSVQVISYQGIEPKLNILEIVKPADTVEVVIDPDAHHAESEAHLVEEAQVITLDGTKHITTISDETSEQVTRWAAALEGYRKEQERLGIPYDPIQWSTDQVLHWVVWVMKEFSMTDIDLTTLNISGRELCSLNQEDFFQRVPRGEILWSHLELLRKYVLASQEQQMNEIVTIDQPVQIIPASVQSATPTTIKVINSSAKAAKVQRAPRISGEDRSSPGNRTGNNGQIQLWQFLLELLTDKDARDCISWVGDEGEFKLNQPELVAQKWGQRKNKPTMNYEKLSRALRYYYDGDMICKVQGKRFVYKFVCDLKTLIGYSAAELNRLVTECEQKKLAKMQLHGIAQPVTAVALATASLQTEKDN
# Procedure, shortened: as §1
# [4] = target: T4, ERG (Homo sapiens, UniProt P11308 1-479)
# T4 sequence: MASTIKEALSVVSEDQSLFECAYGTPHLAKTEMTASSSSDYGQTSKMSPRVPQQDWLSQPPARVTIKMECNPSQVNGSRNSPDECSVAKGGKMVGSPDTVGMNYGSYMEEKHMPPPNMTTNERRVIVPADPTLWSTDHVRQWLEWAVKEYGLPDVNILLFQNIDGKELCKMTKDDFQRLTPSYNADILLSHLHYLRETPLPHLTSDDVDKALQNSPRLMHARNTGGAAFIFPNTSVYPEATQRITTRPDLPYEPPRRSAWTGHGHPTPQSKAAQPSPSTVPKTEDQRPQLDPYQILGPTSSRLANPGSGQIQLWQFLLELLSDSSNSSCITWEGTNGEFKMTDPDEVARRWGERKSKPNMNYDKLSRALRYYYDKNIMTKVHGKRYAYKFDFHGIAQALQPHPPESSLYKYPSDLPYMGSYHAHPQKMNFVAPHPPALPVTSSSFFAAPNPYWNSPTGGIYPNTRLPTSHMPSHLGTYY
# Procedure, shortened: as §1
# [5] = target: ELF1 (Homo sapiens, UniProt P32519 1-619)
# Procedure, shortened: as §1
# [6] = target: T5, EHF (Homo sapiens, UniProt Q9NZC4 1-300)
# T5 sequence: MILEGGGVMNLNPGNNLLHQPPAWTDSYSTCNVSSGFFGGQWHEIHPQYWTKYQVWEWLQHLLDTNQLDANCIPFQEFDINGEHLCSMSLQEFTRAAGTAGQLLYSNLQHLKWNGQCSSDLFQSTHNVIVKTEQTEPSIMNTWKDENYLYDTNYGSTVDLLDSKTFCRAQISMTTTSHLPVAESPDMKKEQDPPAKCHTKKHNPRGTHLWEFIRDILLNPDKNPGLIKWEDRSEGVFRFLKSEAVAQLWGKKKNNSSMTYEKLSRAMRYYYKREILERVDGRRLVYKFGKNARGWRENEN
# Procedure, shortened: as §1
# [7] = target: SPI1 (Homo sapiens, UniProt P17947 1-270)
# Procedure, shortened: as §1
# [8] = target: SPIB (Homo sapiens, UniProt Q01892 1-262)
# Procedure, shortened: as §1
# [9] = target: T6, ELK3 (Homo sapiens, UniProt P41970 1-407)
# T6 sequence: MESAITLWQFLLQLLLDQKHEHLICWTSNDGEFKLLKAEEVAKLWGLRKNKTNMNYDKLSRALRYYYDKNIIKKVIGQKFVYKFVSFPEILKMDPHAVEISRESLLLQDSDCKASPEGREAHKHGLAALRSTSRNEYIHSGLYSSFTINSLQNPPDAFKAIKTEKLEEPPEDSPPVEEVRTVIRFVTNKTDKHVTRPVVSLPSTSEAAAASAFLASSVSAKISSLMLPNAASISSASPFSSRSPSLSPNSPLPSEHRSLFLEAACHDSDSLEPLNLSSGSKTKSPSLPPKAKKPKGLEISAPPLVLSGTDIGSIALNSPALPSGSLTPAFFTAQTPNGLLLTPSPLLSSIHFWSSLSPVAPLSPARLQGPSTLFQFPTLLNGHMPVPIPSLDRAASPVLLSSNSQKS
# Procedure, shortened: as §1
# Sequence of SPIB (Q01892 whole entry): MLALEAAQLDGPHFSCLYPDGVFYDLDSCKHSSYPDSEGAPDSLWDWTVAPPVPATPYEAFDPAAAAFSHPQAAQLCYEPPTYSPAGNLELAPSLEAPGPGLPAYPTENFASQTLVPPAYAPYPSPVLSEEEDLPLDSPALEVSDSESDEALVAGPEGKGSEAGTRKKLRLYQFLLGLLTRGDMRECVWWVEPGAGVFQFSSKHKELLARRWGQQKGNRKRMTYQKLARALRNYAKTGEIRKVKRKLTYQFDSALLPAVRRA
# Sequence of ELF1 (P32519 whole entry): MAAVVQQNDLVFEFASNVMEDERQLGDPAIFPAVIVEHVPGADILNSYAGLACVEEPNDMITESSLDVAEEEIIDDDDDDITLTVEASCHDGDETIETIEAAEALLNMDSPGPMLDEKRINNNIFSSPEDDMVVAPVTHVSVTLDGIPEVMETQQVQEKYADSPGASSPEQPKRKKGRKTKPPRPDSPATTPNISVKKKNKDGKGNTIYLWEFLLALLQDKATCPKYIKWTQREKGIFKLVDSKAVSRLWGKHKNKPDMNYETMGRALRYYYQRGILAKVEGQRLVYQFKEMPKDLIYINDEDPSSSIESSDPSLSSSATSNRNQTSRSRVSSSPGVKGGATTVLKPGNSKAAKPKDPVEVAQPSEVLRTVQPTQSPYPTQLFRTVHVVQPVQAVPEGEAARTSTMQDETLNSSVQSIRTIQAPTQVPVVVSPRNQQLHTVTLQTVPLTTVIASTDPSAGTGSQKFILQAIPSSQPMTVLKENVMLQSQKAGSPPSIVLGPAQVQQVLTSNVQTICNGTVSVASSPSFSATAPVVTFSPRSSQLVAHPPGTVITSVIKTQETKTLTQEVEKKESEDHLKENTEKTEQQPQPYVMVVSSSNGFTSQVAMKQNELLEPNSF
sequence,measurement,setting,value
CTCCAG,binding signal,[1],"1.08 fold enrichment (6-mer frequency, TF over GST control)"
same,binding signal,[2],"1.12 fold enrichment (6-mer frequency, TF over GST control)"
same,binding signal,[3],"1.26 fold enrichment (6-mer frequency, TF over GST control)"
same,binding signal,[4],"1.16 fold enrichment (6-mer frequency, TF over GST control)"
same,binding signal,[5],"1.19 fold enrichment (6-mer frequency, TF over GST control)"
same,binding signal,[6],"1.17 fold enrichment (6-mer frequency, TF over GST control)"
same,binding signal,[7],"1.21 fold enrichment (6-mer frequency, TF over GST control)"
same,binding signal,[8],"1.23 fold enrichment (6-mer frequency, TF over GST control)"
same,binding signal,[9],"1.29 fold enrichment (6-mer frequency, TF over GST control)"
